Screening results as filed in PubChem.
LANA-H2A inh – blockers of LANA interaction with H2A/H2B – biochemical, FP readout, HTS, primary screen | 0.6% of 320,000 active | cell-free LANA-H2A/H2B peptide, fluorescence polarization | inhibition, % (test concentration not listed) | AID 2629, 2010; in the data active means inhibition mostly above about 10%, no sharp cut-off; inactive means mostly below about 6.7%
CR mimetic SO – reduction of superoxide in aged yeast, primary screen, HTS | S. cerevisiae aged cells, superoxide DHE fluorescence; stronger effect = lower value | superoxide response (% of plate mean), % at 10 µM | 0.18% of 330,000 active;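 active means superoxide response under a set limit, about three screen SD below normal, cut at about 65% in these data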;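 further: yeast aged for seven days with compound at 30 °C before DHE staining; 100% = average MFI of all compound-treated wells on the plate with controls excluded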
MEX-5 binding – MEX-5 zinc finger RNA-binding disruptors – biochemical, C. elegans, fluorescence polarization, MLPCN library, primary screen. Zinc finger protein mex-5 (Caenorhabditis elegans), Q9XUB2. MEX-5/FITC-TCR2 RNA binding; stronger effect = lower value. activity score (negative = inhibition of binding), % at 10 µM. 0.38% of 300,000 active. AID 1832, 2009;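 active means inhibition past about -25% in most replicates, and total fluorescence under double the plate's negative control median, limit read from the data; inconclusive means replicates evenly split on the limit, or fluorescence at least double controls; inactive means too little inhibition in most replicates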;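 further: 0% = DMSO and -100% = 5 µM competing unlabeled TCR2 RNA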
GLD-1 RNA inh – GLD-1/TGE RNA complex disruptors, primary screen, biochemical, fluorescence polarization. 0.44% of 320,000 active. Female germline-specific tumor suppressor gld-1 (Caenorhabditis elegans), Q17339. purified GLD-1 + fluorescein TGE RNA. inhibition, % at 5.96 µM;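 active means percent inhibition above a per-plate cutoff, the plate mean of test compounds plus 3 SD, cut at about 30% in these data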;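 further: 0% = DMSO wells with GLD-1 and probe and 100% = wells lacking GLD-1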
MCL1 BIM primary – inhibitors of MCL1 binding to BIM-BH3, primary screen, biochemical, fluorescence polarization; Induced myeloid leukemia cell differentiation protein Mcl-1 (Homo sapiens), Q07820; GST-MCL1 / FITC-Bim-BH3 fluorescence polarization; inhibition, % at 10.9 µM; 0.68% of 320,000 active;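 active means inhibition above the mean inhibition of all tested compounds plus 3 SD, set per campaign, cut at about 40% in these data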;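 further: 0% = DMSO wells and 100% = unlabeled Bim-BH3 peptide control; higher means more loss of mP so more displacement of Bim peptide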
Target sequence (Q07820 whole entry, looked up): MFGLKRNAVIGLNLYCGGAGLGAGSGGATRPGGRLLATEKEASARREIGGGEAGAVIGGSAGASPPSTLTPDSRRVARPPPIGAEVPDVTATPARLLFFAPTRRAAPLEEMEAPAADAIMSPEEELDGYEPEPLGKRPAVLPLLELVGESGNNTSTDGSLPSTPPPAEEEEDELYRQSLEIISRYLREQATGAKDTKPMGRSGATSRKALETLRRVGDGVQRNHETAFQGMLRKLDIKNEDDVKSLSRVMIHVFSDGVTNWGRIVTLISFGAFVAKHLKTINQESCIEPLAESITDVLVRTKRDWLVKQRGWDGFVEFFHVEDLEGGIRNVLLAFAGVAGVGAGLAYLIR
BCLXL inh – inhibitors of human Bcl-xL, primary screen, biochemical, fluorescence polarization, HTS | inhibition, % at 10.9 µM | 0.7% of 320,000 active | AID 2129, 2009 | GST-Bcl-xL / FITC-Bim BH3 peptide fluorescence polarization;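 active means inhibition above the mean of all tested compounds plus 3 SD, cutoff set per campaign, cut at about 30% in these data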;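 further: 0% = DMSO wells and 100% = unlabeled Bim-BH3 peptide competitor; inhibitors lower millipolarization by displacing the labeled peptide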
Target sequence (Q07817 whole entry, looked up): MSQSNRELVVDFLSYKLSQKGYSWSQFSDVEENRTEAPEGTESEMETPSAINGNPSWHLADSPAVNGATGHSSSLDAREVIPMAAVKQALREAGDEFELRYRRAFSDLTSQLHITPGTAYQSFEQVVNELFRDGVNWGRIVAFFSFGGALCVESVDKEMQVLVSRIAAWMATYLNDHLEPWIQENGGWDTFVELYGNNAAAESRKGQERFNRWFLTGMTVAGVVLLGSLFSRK
BCLXL inh confirm – Bcl-xL inhibitors blocking Bim BH3 binding, confirmation, counter-screen for MCL1 inhibitor project, biochemical, fluorescence polarization | shares compounds with MCL1 BIM primary | GST-Bcl-xL / FITC-Bim BH3 peptide FP binding | inhibition, % at 10.9 µM | 54% of 1,700 active;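 active means inhibition above a cutoff equal to the mean inhibition of all tested compounds plus 3 SD, cut at about 30% in these data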;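 further: 0% = DMSO wells and 100% = unlabeled Bim BH3 control peptide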
MCL1 BIM confirm – inhibitors of MCL1 binding to BIM-BH3, confirmation, biochemical, fluorescence polarization, triplicate | shares compounds with MCL1 BIM primary | GST-MCL1 / FITC-Bim-BH3 fluorescence polarization | inhibition, % at 10.9 µM | 61% of 1,700 active | AID 2168, 2009;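 active means inhibition above the average of all tested compounds plus 3 SD, cut at about 40% in these data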;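 further: 0% = DMSO wells and 100% = unlabeled Bim-BH3 control peptide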
GLD1 RNA confirm – GLD-1/TGE RNA binding inhibitors, retest, confirmation, biochemical, fluorescence polarization, triplicate; inhibition, % at 5.96 µM; GLD-1/FL-TGE RNA fluorescence polarization; 10% of 550 active; shares compounds with GLD-1 RNA inh;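 active means average inhibition across triplicates above the hit cutoff set in the primary screen, cut at about 32% in these data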;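 further: 0% = GLD-1 with RNA probe and DMSO and 100% = wells lacking GLD-1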
Active calls of the source: *; ? = inconclusive; / = no result shown; + = active, no number. Compounds with a hit are over-represented: about 1.9% of the library has one in this group of screens.

SMILES	LANA-H2A inh	CR mimetic SO	MEX-5 binding	GLD-1 RNA inh	MCL1 BIM primary	BCLXL inh	BCLXL inh confirm	MCL1 BIM confirm	GLD1 RNA confirm
C=CCN1C(=O)N/C(=C/c2ccc(C)o2)C1=O	2	105	-4	42*	24	16	/	/	-14
CC(=O)c1ccc(NC(=O)CCn2c(=S)oc3ccccc32)cc1	-1	87	2	43*	-4	3	/	/	11
COc1ccc(C(C)(C)C)cc1NC(=O)C1CC(=O)N(C2CCCC2)C1 (stereo unspecified)	-4	118	/	-1	/	/	/	/	/
CC(=O)OCC1=C(C(=O)O)N2C(=O)C(NC(=O)CCn3nc(C)c(Cl)c3C)C2SC1 (stereo unspecified)	3	102	-3	-4	6	6	/	/	/
CCC(C)(C)NC(=O)C(c1ccc(C)o1)N(Cc1ccc2c(c1)OCO2)C(=O)c1snc(C(N)=O)c1N (stereo unspecified)	-2	92	1	-1	0	3	/	/	/
CCOc1ccc2nc(NC(=O)C3CSC4(C)CCC(=O)N34)sc2c1 (stereo unspecified)	-3	115	/	0	-4	5	/	/	/
Cc1cccc(NC(=O)CSc2nnc(C3CC3)n2CC2CCCO2)c1C (stereo unspecified)	-8	107	4	3	1	1	/	/	/
CC(NCC(=O)Nc1cc(S(=O)(=O)N2CCOCC2)ccc1N1CCOCC1)c1ccco1 (stereo unspecified)	2	130	/	-4	0	0	/	/	/
COc1ccc([N+](=O)[O-])cc1NC(=S)NC(C)=O	-7	107	-1	-5	0	3	/	/	/
Cc1ccc(C(C)C)cc1OCC(=O)N1CCN(C(=O)c2ccco2)CC1	6	103	-2	9	3	1	/	/	/
CCOC(=O)c1ccc(NC(=O)CN(c2ccc(C)cc2)S(=O)(=O)c2c(C)n[nH]c2C)cc1	0	103	2	74*	106*	92*	6	8	0
CCOC(=O)c1c(C)nc2sc3c(=O)n(-c4ccc(C(C)=O)cc4)cnc3c2c1-c1ccc(OC)cc1	1	105	2	43*	28	31*	/	/	0
CCC(CNc1cc(OC)cc2cccnc12)NC1CCCCC1 (stereo unspecified)	1	128	-11	33*	+	+	50*	62*	-6
COc1ccc(/C=C/C(=O)NC(=S)Nc2ccccn2)cc1	3	95	0	11	-3	2	/	/	/
O=C1c2ccccc2C(=O)c2c1cccc2N(CCO)CCO	9	163	-42*	46*	65*	72*	58*	77*	50*
Cc1cc2cc(CNC(=O)c3ccc(Br)o3)ccc2[nH]1	-1	116	-2	41*	69*	55*	57*	75*	5
O=C(C1CCC(=O)N(C2CC2)C1)N1CCC(Oc2ccccc2F)CC1 (stereo unspecified)	-23	99	0	10	1	4	/	/	/
Nc1nc(-c2ccccc2)c(N=Nc2ccccc2Cl)s1	5	120	0	159*	4	1	/	/	-1
CNc1cccc2c1C(=O)c1ccccc1C2=O	-4	95	-11	46*	92*	82*	84*	95*	10
CC(C)[C@H](NC(=O)C1CC(=O)N(c2ccc3c(c2)OCO3)C1)C(=O)NC1CCCC1 (stereo partly specified)	2	82	-17	43*	54*	55*	37*	65*	20
O=C(CCl)N1CCN(S(=O)(=O)Cc2ccccc2)CC1	-1	123	/	2	-4	-4	/	/	/
O=C1C=C(Nc2cccc3cccnc23)c2ccccc2C1=O	1	106	-31*	34*	59*	55*	45*	46*	-4
CCOC(=O)c1c(C)[nH]c(C)c1C(=O)COC(=O)Cc1n[nH]c(=O)c2ccccc12	-2	109	/	1	/	/	/	/	/
O=C(CN1CCN(C(C(=O)Nc2ccc(F)cc2)c2ccccc2)CC1)NC1CC1 (stereo unspecified)	5	97	/	1	4	5	/	/	/
Cc1ccccc1CS(=O)(=O)CCC(=O)NCCN1CCN(c2cccc(Cl)c2)CC1	-4	106	0	62*	59*	62*	10	24	-2
SMILES	LANA-H2A inh	CR mimetic SO	MEX-5 binding	GLD-1 RNA inh	MCL1 BIM primary	BCLXL inh	BCLXL inh confirm	MCL1 BIM confirm	GLD1 RNA confirm
COc1ccc2c(c1)c(=O)c(C(=O)c1ccc(F)cc1)cn2CC(=O)Nc1ccc(F)cc1	-2	91	1	69*	71*	75*	4	-6	-2
COc1ccc(NC(=O)c2ccc(-c3ccc(C(C)=O)cc3)o2)cn1	4	98	/	57*	60*	69*	55*	65*	45*
CCn1c(=N)c(S(=O)(=O)c2ccc(C)cc2)cc2c(=O)n3ccccc3nc21	1	107	?	-8	6	6	/	/	/
Cc1ccc(-c2nc3ccccc3nc2-c2ccccc2)cc1	0	104	1	7	-5	-4	/	/	/
COc1ccc2c(c1)CC/C(=C/c1ccncc1)C2=O	-2	103	0	-4	-2	5	/	/	/
C=CCn1c(CCNC(=O)c2cccs2)nnc1SCC(=O)c1ccc(Cl)cc1	/	83	0	86*	-1	-2	/	/	8
O=C1C2C3C=CC(C4CC34)C2C(=O)N1/N=C/c1ccc(-c2ccc(F)cc2[N+](=O)[O-])o1 (stereo unspecified)	1	111	-6	55*	84*	74*	20	30	-8
